The other results are listed elsewhere or left out. Results filed as inconclusive are left out. Calls of active or inactive are those of the source. The call rests on the fitted dose curve; in most records, active means well fitted inhibition curve with a large enough effect; inconclusive means small, poorly fitted or top-dose-only effect; inactive means no such curve, though single readings can be large or run the other way.
Potency means the concentration at half of the fitted maximal effect.

The target of the assay is Histone-lysine N-methyltransferase 2A (Homo sapiens) (UniProt Q03164). In words: qHTS Fluorescence Polarization (FP) Assay for Inhibitors of MLL CXXC domain - DNA interaction: Texas Red FP. Further: nearly all actives have a fitted effect of over 75% in size. To be noted: MLL CXXC-DNA binding; series mostly up to 345 µM. The text has this: The MLL (Mixed Lineage Luekemia) gene is involved in chromosomal translocation that results in either acute lymphoid leukemia (ALL) or acute myeloid leukemia (AML). Chromasomal translocation of MLL gene is responsible for the fusion of N-terminal MLL to more than 60 different partner genes in frame. Many of the MLL partner genes contain transcription activation domains or function as transcriptional activators. Despite the heterogeneity of fusion partners, the N-terminus of MLL fusion proteins always consists of the N-terminal menin binding motif and the CXXC domain. The MLL-CXXC domain specifically recognizes unmethylated CpG sequences of the HOX-A gene. Disruption of the MLL-CXXC and HOX-A gene interaction leads to down regulation of HOX-A gene expression and may potentially reverse leukemogenesis. We have miniaturized and optimized an in-vitro assay to screen for inhibitors of the MLL-CXXC domain and HOX-A DNA interaction, which could have utility in MLL fusion leukemias.
Sequence of Histone-lysine N-methyltransferase 2A (Homo sapiens) (Q03164 whole entry, looked up, the tested form may be a part): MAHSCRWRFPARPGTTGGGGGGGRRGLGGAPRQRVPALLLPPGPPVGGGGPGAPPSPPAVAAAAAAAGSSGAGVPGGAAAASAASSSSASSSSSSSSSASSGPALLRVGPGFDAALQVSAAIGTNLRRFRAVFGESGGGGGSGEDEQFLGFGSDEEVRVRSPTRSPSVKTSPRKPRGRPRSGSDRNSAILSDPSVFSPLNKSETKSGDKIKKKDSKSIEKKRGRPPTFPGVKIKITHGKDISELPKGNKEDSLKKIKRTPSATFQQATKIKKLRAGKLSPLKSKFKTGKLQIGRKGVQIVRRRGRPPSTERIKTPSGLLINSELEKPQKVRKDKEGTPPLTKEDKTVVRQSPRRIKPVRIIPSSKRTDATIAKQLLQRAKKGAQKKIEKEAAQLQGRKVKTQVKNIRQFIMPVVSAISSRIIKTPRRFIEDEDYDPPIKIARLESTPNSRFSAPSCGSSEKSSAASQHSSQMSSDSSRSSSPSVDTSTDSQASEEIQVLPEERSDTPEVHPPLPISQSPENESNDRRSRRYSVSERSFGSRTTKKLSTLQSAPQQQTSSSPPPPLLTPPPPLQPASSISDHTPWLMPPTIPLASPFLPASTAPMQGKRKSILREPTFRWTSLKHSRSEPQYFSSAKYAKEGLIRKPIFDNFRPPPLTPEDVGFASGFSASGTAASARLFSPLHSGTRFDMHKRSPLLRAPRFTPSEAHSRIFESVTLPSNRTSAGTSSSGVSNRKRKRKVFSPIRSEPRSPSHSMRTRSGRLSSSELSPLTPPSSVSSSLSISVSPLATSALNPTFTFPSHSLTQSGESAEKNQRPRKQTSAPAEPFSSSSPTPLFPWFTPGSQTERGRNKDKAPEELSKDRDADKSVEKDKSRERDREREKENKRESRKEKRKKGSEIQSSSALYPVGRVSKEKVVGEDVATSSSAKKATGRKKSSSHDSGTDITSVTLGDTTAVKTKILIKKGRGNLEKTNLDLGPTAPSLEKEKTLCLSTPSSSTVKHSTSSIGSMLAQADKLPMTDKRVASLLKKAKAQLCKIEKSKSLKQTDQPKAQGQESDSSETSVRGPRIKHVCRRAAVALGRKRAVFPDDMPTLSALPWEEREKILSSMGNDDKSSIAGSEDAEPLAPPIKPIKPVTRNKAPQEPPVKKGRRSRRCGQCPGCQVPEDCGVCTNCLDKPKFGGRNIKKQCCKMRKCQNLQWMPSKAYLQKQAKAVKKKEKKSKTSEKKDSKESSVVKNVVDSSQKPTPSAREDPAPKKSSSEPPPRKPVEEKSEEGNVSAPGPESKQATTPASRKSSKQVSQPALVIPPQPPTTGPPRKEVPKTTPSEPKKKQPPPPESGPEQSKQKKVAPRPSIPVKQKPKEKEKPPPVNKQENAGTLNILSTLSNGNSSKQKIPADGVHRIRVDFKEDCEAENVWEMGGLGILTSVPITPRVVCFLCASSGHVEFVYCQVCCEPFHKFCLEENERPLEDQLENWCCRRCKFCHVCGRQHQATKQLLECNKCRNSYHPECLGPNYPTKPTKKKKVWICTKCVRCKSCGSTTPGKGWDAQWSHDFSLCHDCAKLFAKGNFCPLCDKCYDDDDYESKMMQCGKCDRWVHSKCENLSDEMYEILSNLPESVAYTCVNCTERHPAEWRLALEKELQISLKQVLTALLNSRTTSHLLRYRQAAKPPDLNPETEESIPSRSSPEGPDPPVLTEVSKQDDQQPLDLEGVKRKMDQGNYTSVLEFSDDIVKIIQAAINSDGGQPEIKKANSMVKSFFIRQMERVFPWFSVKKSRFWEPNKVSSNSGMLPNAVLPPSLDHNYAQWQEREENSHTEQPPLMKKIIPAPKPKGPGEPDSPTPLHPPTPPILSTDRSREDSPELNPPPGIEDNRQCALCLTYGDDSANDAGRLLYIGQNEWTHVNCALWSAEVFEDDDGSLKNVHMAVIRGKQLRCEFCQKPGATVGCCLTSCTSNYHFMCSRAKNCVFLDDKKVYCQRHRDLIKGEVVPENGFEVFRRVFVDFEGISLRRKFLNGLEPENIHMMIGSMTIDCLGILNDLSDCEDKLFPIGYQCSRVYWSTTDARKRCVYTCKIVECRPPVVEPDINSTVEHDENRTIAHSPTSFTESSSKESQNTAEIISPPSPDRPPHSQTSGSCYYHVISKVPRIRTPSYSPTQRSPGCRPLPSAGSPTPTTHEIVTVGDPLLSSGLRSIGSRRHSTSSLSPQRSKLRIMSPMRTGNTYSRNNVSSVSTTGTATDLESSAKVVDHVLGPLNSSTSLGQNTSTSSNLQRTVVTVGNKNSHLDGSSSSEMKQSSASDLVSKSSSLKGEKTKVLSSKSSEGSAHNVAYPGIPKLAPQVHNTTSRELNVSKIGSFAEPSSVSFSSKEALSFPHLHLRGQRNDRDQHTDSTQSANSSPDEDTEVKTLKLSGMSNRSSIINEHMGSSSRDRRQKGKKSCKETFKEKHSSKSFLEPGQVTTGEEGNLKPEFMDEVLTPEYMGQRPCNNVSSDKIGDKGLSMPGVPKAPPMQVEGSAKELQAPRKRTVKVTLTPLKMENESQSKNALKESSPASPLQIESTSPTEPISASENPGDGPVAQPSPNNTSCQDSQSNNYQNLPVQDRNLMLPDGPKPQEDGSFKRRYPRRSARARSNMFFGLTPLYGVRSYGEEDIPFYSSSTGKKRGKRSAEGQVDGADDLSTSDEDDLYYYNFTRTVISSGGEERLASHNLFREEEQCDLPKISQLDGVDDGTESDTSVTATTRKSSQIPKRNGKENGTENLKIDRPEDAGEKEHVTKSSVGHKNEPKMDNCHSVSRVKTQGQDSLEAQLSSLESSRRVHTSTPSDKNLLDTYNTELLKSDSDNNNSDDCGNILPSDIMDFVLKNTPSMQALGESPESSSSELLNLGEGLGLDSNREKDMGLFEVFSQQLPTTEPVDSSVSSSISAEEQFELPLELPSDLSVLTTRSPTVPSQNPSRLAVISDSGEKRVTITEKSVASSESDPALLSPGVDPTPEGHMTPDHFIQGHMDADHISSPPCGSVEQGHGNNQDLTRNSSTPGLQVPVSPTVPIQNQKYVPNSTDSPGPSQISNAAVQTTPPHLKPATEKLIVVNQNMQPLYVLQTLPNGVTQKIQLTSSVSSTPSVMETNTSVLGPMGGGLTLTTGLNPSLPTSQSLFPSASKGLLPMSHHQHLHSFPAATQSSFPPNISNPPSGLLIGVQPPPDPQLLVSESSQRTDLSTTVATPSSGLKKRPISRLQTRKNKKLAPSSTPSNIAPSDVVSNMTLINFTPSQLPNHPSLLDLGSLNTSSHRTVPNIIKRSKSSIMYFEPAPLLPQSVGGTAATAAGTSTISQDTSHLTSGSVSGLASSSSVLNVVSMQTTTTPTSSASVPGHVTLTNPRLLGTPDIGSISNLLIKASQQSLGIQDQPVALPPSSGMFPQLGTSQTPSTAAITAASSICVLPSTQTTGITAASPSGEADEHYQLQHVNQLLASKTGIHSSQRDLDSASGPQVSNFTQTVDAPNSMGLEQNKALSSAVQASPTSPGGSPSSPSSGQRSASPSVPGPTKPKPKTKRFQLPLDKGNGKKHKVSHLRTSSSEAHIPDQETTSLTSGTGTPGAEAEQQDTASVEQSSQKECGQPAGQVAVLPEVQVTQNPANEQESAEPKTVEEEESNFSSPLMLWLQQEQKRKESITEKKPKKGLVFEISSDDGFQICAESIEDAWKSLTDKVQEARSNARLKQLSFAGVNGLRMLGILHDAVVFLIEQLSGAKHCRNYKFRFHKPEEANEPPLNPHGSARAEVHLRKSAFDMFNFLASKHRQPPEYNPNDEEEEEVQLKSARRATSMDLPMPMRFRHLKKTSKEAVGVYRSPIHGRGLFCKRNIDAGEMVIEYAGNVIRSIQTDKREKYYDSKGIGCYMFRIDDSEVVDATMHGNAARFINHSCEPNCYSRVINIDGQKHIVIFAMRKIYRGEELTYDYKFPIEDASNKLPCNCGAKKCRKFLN
This is a hit validation assay that tests this hits identified in the primary screen in this secondary screen, using a Texas Red FP as a read-out.
NIH Molecular Libraries Probe Production Network [MLPCN]
NIH Chemical Genomics Center [NCGC]
PI Name: John Bushweller, University of Virgina
The affinity purified MLL-CXXC domain, unlabeled HOX-A9 DNA strand, Texas Red (FLSN) labeled HOX-A9 DNA strand were kindly supplied by the laboratory of Dr. John Bushweller, University of Virginia. All reagents were stored in single use aliquots at -80C.
Assay buffer: 50 mM TRIS-HCl pH 7.5, 50 mM NaCl, 1 mM DTT. Add 0.05% BSA prior to reaction setup.
1.Dispense 1 ul of a 7 uM MLL-CXXC solution prepared in assay buffer into column 1-48.
2.Transfer 23 nl of compounds and unlabeled HOX-A9 per well.
3.Incubate for 5 minutes at ambient.
4.Dispense 1ul of a 50 nM TR-HOX-A9 solution prepared in assay buffer into columns 1-48
5.Centrifuge for 30 seconds at 1000 RPM.
6.Incubate for 30 minutes at ambient.
7.Read using the Envision reader fluorescent polarization protocol.
For orientation: In qHTS, concentration-response curves come from the screen itself.
Take `COc1ccc(-c2onc3ccc(C(C)=O)cc23)cc1`: the Potency result is “inactive”.

For the compound `O=C1NN(c2ccccc2)C(=O)/C1=C/c1ccc(-c2cccc(C(=O)O)c2)o1`, the Potency is 126 µM (active).

Turning to `COc1ccc(S(=O)(=O)/N=C2\C=C(NS(=O)(=O)c3ccccc3)C(=O)c3ccccc32)cc1`, the Potency result was “inactive”.

With `CCOC(=O)/C(N=Nc1cc(C(=O)O)cc(C(=O)O)c1)=C(\O)CCl`, the Potency was 142 µM (active).

Consider `COc1cc(/C=C2/C(=O)NN(c3ccc(F)cc3)C2=O)cc([N+](=O)[O-])c1O`, for which the Potency is 126 µM (active).

Source of the values: PubChem BioAssay AID624161 (National Center for Advancing Translational Sciences (NCATS), 2012).
